Results published in PubChem BioAssay (NCI).
About 83,000 compounds went through this panel and 20% of them were active in at least one assay; those are over-represented in the sample as a whole.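 Step 1: grow cells in 96-well plates. Step 2: add test compound at a single concentration. Step 3: incubate 48 h. Step 4: record percent growth.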 Values without a mark were called inactive. Calls of active or inactive are those of the source. Rule for the calls: active = growth percent below 10; inactive = the rest.

Experiments:
Assay in all cases: NCI-60 one-dose screen, 48 h (100 = growth as untreated, 0 = no growth, -100 = all killed)
[1] = system: HCT-15 colon; details: 10 µM unless noted
[2] = system: HT29 colon; details: 10 µM unless noted
[3] = system: SNB-75 CNS; details: 10 µM unless noted
[4] = system: SNB-19 CNS; details: 10 µM unless noted
[5] = system: U251 CNS; details: 10 µM unless noted
[6] = system: PC-3 prostate; details: 10 µM unless noted
[7] = system: SK-MEL-5 melanoma; details: 10 µM unless noted
[8] = system: UACC-62 melanoma; details: 10 µM unless noted
[9] = system: SK-MEL-28 melanoma; details: 10 µM unless noted
[10] = system: LOX IMVI melanoma; details: 10 µM

Row | SMILES | growth [1] | growth [2] | growth [3] | growth [4] | growth [5] | growth [6] | growth [7] | growth [8] | growth [9] | growth [10]
1 | Nc1nnc(-c2c[nH]c3ccc(Br)cc23)c(-c2c[nH]c3ncc(Br)cc23)n1 | 26.9% | 43.6% | 50.2% | 47% | 41.8% | 29.1% | 44.2% | 25.3% | 37.5% | –
2 | CCOC(=O)C1=C(N)N(c2ccccc2)C2=C(C(=O)CC(C)(C)C2)C1c1cccc(Cl)c1Cl (stereo not given) | 65.8% | 72.7% | 56.8% | 41.7% | 55.2% | 35.3% | 77.6% | 55.6% | 91% | –
3 | COc1cc(OC)cc(-c2cc3ccc(N(C)C)cc3c(=O)[nH]2)c1 | 18.9% | 12.4% | 57.3% | 35.5% | 7.67% (active) | 35.7% | – | 51.8% | 61.3% | 23%
4 | Cc1cnc(C(=O)NNc2nc3cc(F)ccc3n3c(C(=O)N4CC5CC(C4)N5)ccc23)cn1 | 32.4% | 41.5% | 71.6% | 35.2% | 22.9% | 47.2% | – | 2.81% (active) | 30.3% | 16%
5 | CCS(=O)(=O)N1CCCC(C(=O)Nc2nc3ccc(NC(=O)c4ccc(F)c(OC)c4F)cc3s2)C1 (stereo not given) | 51% | 69.2% | 62.5% | 78.9% | 65.9% | 50.6% | -7.02% (active) | 58.2% | 78.6% | –
6 | O=C(Cn1c2c(sc1=O)[C@H]1[C@@H](O)[C@@H](O)[C@H](O)[C@@H]1CS2)N1CCOCC1 | 107% | 106% | 82.3% | 103% | 99.2% | – | 102% | 101% | 107% | –
7 | COc1cc(OC)cc(C(=O)Nc2cccc(-c3cn(-c4ccc(S(N)(=O)=O)cc4)nn3)c2)c1 | 92.2% | 114% | 51.7% | 17.8% | 32.2% | 91.4% | – | 80.4% | 81.1% | 69.3%
8 | O=C(NNc1nc2cc(F)ccc2n2c(CN3CC4CNCC4C3)ccc12)c1ccncn1 (stereo not given) | 28.9% | 31.7% | 49% | 22.2% | 9.87% (active) | 32.6% | – | -13.4% (active) | 23.2% | 6.59% (active)
9 | NS(=O)(=O)c1ccc(-n2cc(-c3cccc(NC(=O)c4ccc(Cl)c(C(F)(F)F)c4)c3)nn2)cc1 | 41.6% | 9.41% (active) | 5.75% (active) | 32.3% | -54.8% (active) | 17.7% | – | 35% | -14.5% (active) | –
10 | COc1cc(OC)c2c3nc4cc(C)c(C)cc4nc3n(CCN(C)C)c2c1 | -27.9% (active) | 49.9% | 78.3% | 70.5% | 87.7% | – | 69.8% | 99.1% | 66.5% | –
11 | COc1ccc(C(=O)Nc2n[nH]c(Nc3ccccc3)c2C#N)cc1 | 102% | 112% | 112% | 99.5% | 111% | 111% | – | 99.6% | 103% | –
12 | CN1CCN(c2ccc(C(=O)/C=C/c3ccc(Br)cc3)cc2)CC1 | 8.41% (active) | 6.76% (active) | 28.3% | 31.4% | -75.7% (active) | 34.4% | – | -9.44% (active) | 37.7% | -13.4% (active)
13 | Cc1cc2nc3c([nH]c2cc1C)c1ccc(=O)cc1n3CCN(C)C | 19.3% | 23.4% | 63.2% | 38.2% | 40% | – | 41.5% | 65.8% | 51.4% | –
14 | C/C(=N\Nc1ccc(S(N)(=O)=O)cc1)c1ccc(N=Nc2c(Nc3ccccc3)[nH][nH]c2=O)cc1 | 36.7% | 4.54% (active) | 21% | -5.15% (active) | -46.7% (active) | 20% | – | -40.7% (active) | -54.1% (active) | -41.2% (active)
15 | Cc1ccc(-c2nnc3ccc(N/N=C/c4ccccc4)nn23)cc1 | 69.2% | 118% | -17% (active) | 86.6% | 75.1% | 89.3% | – | 98.4% | 95.7% | 47.5%
16 | COc1ccc(-c2nnc3ccc(N/N=C/c4ccc(O)cc4)nn23)cc1 | 26.7% | 87.4% | 53.6% | 67.5% | 67.6% | 40.5% | – | 58.8% | 69.1% | -54.8% (active)
17 | COc1ccc(C(=O)/C=C/c2cc3c(cc2Br)OCO3)cc1S(N)(=O)=O | -40.4% (active) | 0.446% (active) | 2.3% (active) | 6.32% (active) | -95.1% (active) | 2.21% (active) | – | 39.2% | 27.6% | -85.5% (active)
18 | COc1ccc(C(=O)/C=C/c2cccc(Br)c2)cc1S(N)(=O)=O | -69.7% (active) | -56.4% (active) | -17% (active) | -42.8% (active) | -98.4% (active) | -34.6% (active) | – | -55.8% (active) | -55.6% (active) | -91.7% (active)
19 | CCCSc1nc(NCCc2c[nH]c3ccccc23)c(C#N)c(-c2ccccc2)n1 | 27.3% | 30.3% | 87.7% | – | 44.6% | 35% | 41.6% | 76.3% | 97.4% | 53.3%
20 | COc1ccc(C(=O)/C=C/c2cccc(Cl)c2)cc1S(N)(=O)=O | -89.9% (active) | 0.678% (active) | 29.5% | 0.182% (active) | -97.1% (active) | 31.7% | – | -3.37% (active) | -25.7% (active) | –
21 | COc1ccc(C(=O)/C=C/c2c(F)cccc2Cl)cc1S(N)(=O)=O | -11.9% (active) | 8.46% (active) | 29.7% | 19.6% | -86.8% (active) | 18.8% | – | 15.4% | -4.35% (active) | -69.1% (active)
22 | O=C(NNc1nc2cc(F)ccc2n2c(CN3CCCCC3)ccc12)c1cnccn1 | -52.4% (active) | 8.19% (active) | -9.76% (active) | -8.81% (active) | -84.8% (active) | -18.3% (active) | – | -35.2% (active) | -57.4% (active) | -69.7% (active)
23 | O=c1[nH]c2ccccc2cc1CSc1cccc(Nc2nccc(-c3ccc4ccccc4c3)n2)c1 | 65.1% | 81.8% | 84.6% | – | 81.9% | 71% | 63.8% | 95.2% | 106% | 87.4%
24 | NS(=O)(=O)c1ccc(-n2cc(-c3cccc(NC(=O)c4cc(Cl)cc(Cl)c4)c3)nn2)cc1 | 94.7% | 32.1% | 86.2% | 68.6% | -45.9% (active) | 69.7% | – | 69.6% | 45.3% | –
25 | COc1ccc(C2=NN(c3ccccc3)C(c3ccc(OCc4ccccc4)c(OC)c3)C2)cc1OC (stereo not given) | 93.8% | 86.6% | 97.3% | 98.9% | 108% | 92.7% | – | 85.1% | 104% | 105%
26 | CN(C)CCn1c2ccccc2c2nc3cc(C(F)(F)F)ccc3nc21 | 19.4% | 27.6% | 44.5% | 36.4% | 38.1% | – | 28.3% | 44.8% | 44.4% | –
27 | Cc1cc(C)n(-c2ccc3nnc(-c4ccccc4)n3n2)n1 | 86.4% | 115% | 94.4% | 98.3% | 102% | 104% | – | 99.9% | 122% | 77.3%
28 | COc1ccc(-c2nnc3ccc(N/N=C/c4ccc(C)cc4)nn23)cc1 | 50% | 82.6% | -38.6% (active) | 92.6% | 44.9% | 72.2% | – | 88.9% | 93.6% | 23.7%
29 | O=C(Nc1ccc(C(F)(F)F)cc1)Nc1ccc2oc(=O)ccc2c1 | 10.1% | 9.84% (active) | 44.1% | 29.5% | -0.283% (active) | 13.6% | – | 28% | 37.6% | –
30 | Cc1cc2nc3c4ccccc4n(CC4=NCCN4)c3nc2cc1C | 0.357% (active) | -74.3% (active) | 25.1% | 15.8% | -72.5% (active) | – | -91.7% (active) | -91.2% (active) | -93.5% (active) | –
